# Screens as filed in PubChem BioAssay.
# Sampled rows, rich in hits. Any-hit rate of the full collection: about 7.5%.
# FMDV antiviral – foot and mouth disease virus antiviral activity. FMDV antiviral cell-based qHTS. Potency, µM (titrated, usually from 57.9 µM), for inactives: top-dose activity change, negative = inhibition, usual class: inhibitors. 410,000 compounds, 1.2% hits. AID 1159524; calls by dose curve; tested in HEK293T cells; further: read-out not given here; potency means the concentration at half of the fitted maximal effect; nearly all actives have a fitted effect of over 45% in size
# Giardia FBPA inh – blocks Giardia fructose-bisphosphate aldolase activity | Potency, µM (top dose mostly 59.6 µM), for the others: at the top dose activity, negative = inhibition, usual class: inhibitors | AID 2451 | A8B2U2 | 290,000 compounds, 0.71% hits | purified Giardia FBPA; further: potency means the concentration at half of the fitted maximal effect; nearly all actives have a fitted effect of over 55% in size
# Target sequence (A8B2U2 whole entry, looked up): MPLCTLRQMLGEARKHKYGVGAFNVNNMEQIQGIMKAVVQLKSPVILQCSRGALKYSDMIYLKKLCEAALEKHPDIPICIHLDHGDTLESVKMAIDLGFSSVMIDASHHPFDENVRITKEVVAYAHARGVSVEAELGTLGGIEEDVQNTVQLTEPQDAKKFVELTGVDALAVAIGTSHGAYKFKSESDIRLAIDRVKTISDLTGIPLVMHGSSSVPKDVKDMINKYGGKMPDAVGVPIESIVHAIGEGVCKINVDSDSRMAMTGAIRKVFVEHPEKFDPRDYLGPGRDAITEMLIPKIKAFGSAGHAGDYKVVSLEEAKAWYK
#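 Giardia FBPA (40 nM reagent) was preincubated 10 min at RT with compound (up to 57.5 uM final), then substrate plus GAPDH/TPI/NAD/arsenate coupling system with diaphorase/resazurin was added; resorufin fluorescence (525/598 nm) was read after 20 min.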
# Vaccinia mCherry – inhibitors of vaccinia virus infection (mCherry reporter signal). Vaccinia virus mCherry reporter infection, fluorescence. Potency, µM (highest dose often 36.5 µM), for the others: at the top dose activity change, negative = inhibition, usual class: inhibitors. 310,000 compounds, 0.63% hits. AID 720579; calls by dose curve; tested in A549 cells; further: potency means the concentration at half of the fitted maximal effect; nearly all actives have a fitted effect of over 35% in size
# HCMV inh – inhibitors of human cytomegalovirus; HFF cells, HCMV-luciferase reporter, 72 h; stronger effect = lower value; activity change, negative = inhibition, % at 57.5 µM; 410,000 compounds, 4.5% hits; in the data active means activity change below about -60%; inconclusive means no clear call, values can overlap the other calls; inactive means above about -39%
#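 After 16 h attachment at 37C, HFF cells received test compound and HCMV-luciferase (1 PFU/cell); reporter luminescence read 72 h later, data normalized against buffer-only and known inhibitor Salinomycin.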
# Vaccinia Venus – inhibitors of vaccinia virus (Venus reporter); Potency, µM (titrated, usually from 36.5 µM), inactives show at the highest dose activity change, negative = inhibition, hits mostly inhibitors; 330,000 compounds, 0.46% hits; AID 720580; Vaccinia virus Venus reporter expression, fluorescence; calls by dose curve; tested in A549 cells; further: potency means the concentration at half of the fitted maximal effect; nearly all actives have a fitted effect of over 30% in size
# HCV inh – HCV inhibition; Huh7.5.1 HCVcc-Cre infection, luciferase reporter, 44 h; AID 651820; 340,000 compounds, 3.4% hits; Potency, µM (top dose mostly 41.8 µM), for inactives: at the highest dose activity change, negative = inhibition, most hits filed as inhibitors; further: potency means the concentration at half of the fitted maximal effect
#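 Seed cells (1,000/well) for 4 h; treat with compound and infect with HCVcc-Cre, moi about 0.5. Incubate 44 h, then detect luciferase activity.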
# * marks the source's active call; other numbers are inactive results; i = inactive; ? = inconclusive; / = not tested or not shown. Unless noted, the call rests on the fitted dose curve; in most records, active means well fitted curve in the direction sought with a large enough effect; inconclusive means small, poorly fitted or top-dose-only effect, or another doubt; inactive means no such curve, though single readings can be large; an effect the other way counts as inactive or inconclusive. On the % scale 0 is the no-effect control and ±100 the full control effect.
SMILES,FMDV antiviral,Giardia FBPA inh,Vaccinia mCherry,HCMV inh,Vaccinia Venus,HCV inh
Cc1ccccc1C(O)c1cccnc1 (stereo not drawn),-24%,-1%,i,-61*,-5%,15%
CCc1ccc(C2=C(C)C(N3CCC(C(=O)Nc4ccc(F)cc4)CC3)=NS2(=O)=O)cc1,-21%,/,-18%,-33,-25%,/
CN(C(=O)COC(=O)c1cccs1)c1ccccc1,2%,/,-6%,-14,-23%,/
CC(=O)c1cccc(Nc2nccc3c2cc(-c2cccc(C(F)(F)F)c2)n3C)c1,/,/,/,-31,/,/
CC(C)(C)S(=O)N1Cc2cc(C(=O)NCc3ccc(Oc4ccccc4)cc3)nc(-c3cccc(-c4cc5ccccc5o4)c3)c2[C@@H]1CCO (stereo partly drawn),-13%,/,i,/,-7%,/
O=C(Nc1ccc(-c2nnn(CC(=O)N3CCN(C(=O)c4ccco4)CC3)n2)cc1)c1ccc(F)cc1,-16%,-2%,-22%,-14,-18%,10µM*
CN1CCN(NC(=S)Nc2ccc(Oc3ccccc3)cc2)CC1,?,1%,-19%,-67*,-8%,?
Cc1ccc(-c2nc(CS(=O)CC(=O)N3CCN(c4ccc(Cl)cc4)CC3)c(C)o2)cc1 (stereo not drawn),-24%,/,-15%,-71*,?,/
COc1ccc(/C=C\C(=O)CC(O)(c2ccccc2)C(F)(F)F)cc1 (stereo not drawn),20µM*,-6%,-1%,63,-14%,-6%
O=C1N[C@@H](Cc2c[nH]c3ccccc23)C(=O)N[C@H]1Cc1c[nH]c2ccccc12,-8%,2%,/,/,/,/
Cc1cc(C(=O)NN)c2cc(Br)ccc2n1,-11%,2%,?,-29,-24%,5%
CCc1c(C)nc2ncnn2c1Nc1ccc(C)cc1,-24%,-9%,-11%,8,-21%,2%
COc1cccc(-c2nn(C)c3sc(C(=O)NCc4ccccn4)cc23)c1,-10%,-2%,-10%,106,-21%,10µM*
COc1ccc(C(=O)Nc2cccc(-c3nnc(-c4ccco4)o3)c2)cc1,35µM*,1%,?,-17,?,13µM*
O=C1/C(=C/c2cccnc2)CCc2c1[nH]c1ccccc21,37%,-11%,?,-76*,-24%,-29%
COc1cc(C(=S)N2CCOCC2)ccc1OC(=O)/C=C/c1ccco1,-15%,-8%,/,8,/,-1%
CO[C@@H]1CN(C)C(=O)c2ccc(NC(=O)C3CCCC3)cc2OC[C@@H](C)N(Cc2ccc(F)cc2)C[C@H]1C,-14%,/,?,-63*,?,/
Cc1cc(C)c2nc(N(CCCN(C)C)C(=O)C3=COCCO3)sc2c1,0%,/,-13%,-2,?,32µM*
O=c1cc2c(nn1Cc1ccc(Cl)cc1)-c1ccccc1CC2,17%,2%,?,-16,-24%,-2%
Oc1cccc(/C=N/N2CCCCC2)c1O,66%,-12%,0%,-23,-16%,-29%
O=C(N/N=C1\CC2CC=CC12)c1ccc(O)cc1 (stereo not drawn),-8%,-7%,-22%,-28,-1%,1%
COc1ccc(OCC(O)CN2CCC(CN3C(=O)c4cccc5cccc(c45)C3=O)CC2)cc1 (stereo not drawn),-16%,-8%,?,27,-23%,?
Cc1ccc(NC(=O)CCC(=O)OCc2ccc(Br)cc2)cc1,0%,0%,-11%,3,-4%,7%
O=C1Nc2ccccc2C12OCCCO2,-20%,11%,/,58,-15%,0%
COc1ccc(C(=O)O)c(O)c1OC,5%,-27%,i,/,0%,/
SMILES,FMDV antiviral,Giardia FBPA inh,Vaccinia mCherry,HCMV inh,Vaccinia Venus,HCV inh
CCCOc1cccc(C(=O)Nc2cccnc2)c1,/,3%,14µM*,2,-13%,-22%
N#Cc1c(NC(=O)c2ccc(Cn3cc(Br)cn3)o2)sc2c1CCCCC2,0%,4%,-13%,15,?,?
COc1cccc(CNC(=O)CCCn2nc(C)c3c(C)n(-c4ccc(C)cc4)nc3c2=O)c1OC,?,16%,?,?,?,13µM*
Cc1ccc2nc(C)/c(=N\O)c(C)nc2c1,35%,/,/,-24,/,6%
Cc1[nH]c2ccccc2c1C(=O)COC(=O)c1cccc(S(=O)(=O)N2CCCCC2)c1,-4%,-5%,?,-78*,-23%,?
O=C(Nc1ccc(S(=O)(=O)N2CCc3ccccc32)cc1)c1ccc2c(c1)OCO2,-23%,2%,?,-85*,?,?
Cc1ccc(NC(=O)CNC(=O)c2ccco2)nc1,-1%,/,/,8,/,5%
CCCCC(Sc1ccc2nnc(-c3ccccn3)n2n1)C(=O)O (stereo not drawn),/,/,27%,/,-12%,/
Cc1ccc2c(c1)CN(CCNC(=O)c1cccc(Cn3cccn3)c1)CC(C)O2 (stereo not drawn),25%,/,-6%,/,-6%,/
Cc1scc(C(=O)N/N=C/c2ccco2)c1C,44%,-9%,/,13,/,1%
CCCS(=O)(=O)NC(=O)C1(C)CCCN(C(=O)CCc2ccccc2)C1 (stereo not drawn),/,/,/,-65*,/,/
CCc1nnc(NC(=O)CCC(=O)N2CCN(Cc3ccc(OC)c(F)c3)CC2)s1,-23%,15%,/,-34,/,?
Cc1[nH]c2ccccc2c1/C=N/NC(=O)c1cccc([N+](=O)[O-])c1,-11%,-10%,-21%,-61*,-16%,-29%
CC(C)[C@H](NC(=O)c1ccccc1Cl)C(=O)Nc1nc(-c2ccccn2)cs1,?,?,?,-83*,?,?
Cc1nc2c(OCc3ccc(C#N)cc3)cccn2c1N(C)C(=O)CCC1CCCC1,22µM*,/,13%,-8,-14%,/
COC(=O)C1=C(c2ccccc2)c2ccccc2S(=O)(=O)N1CC(=O)Nc1ccc(OC)cc1OC,-14%,/,-14%,-10,-11%,/
COC(=O)c1c(C)nc2c(c(SC)nn2-c2ccccc2)c1N,-19%,?,/,-19,-22%,11µM*
COC(=O)[C@]12C[C@H](CC(=O)NCC34CC5CC(CC(C5)C3)C4)C(=O)N(Cc3ccc4c(c3)OCO4)C1=C[C@H](COCc1ccccc1)O[C@@H]2C,/,/,/,-63*,/,/
COc1ccc(-n2c(=S)[nH]c3ccccc32)cc1,0%,-12%,/,44,/,3%
CN1CC2=Cc3ccccc3OC23Oc2ccccc2C=C3C1,?,?,/,-80*,-28%,-28%
S=c1[nH]nc(Cc2ccccc2)n1Cc1ccco1,-23%,-2%,/,-109*,/,12%
